How the values were obtained:
[1] = molecular target: Tyrosine-protein kinase SYK (Homo sapiens) (UniProt P43405); conditions: at 10 µM
[2] = molecular target: T1, Mitogen-activated protein kinase kinase kinase 7 (Homo sapiens) (UniProt O43318); conditions: at 1 µM
T1 sequence (whole entry): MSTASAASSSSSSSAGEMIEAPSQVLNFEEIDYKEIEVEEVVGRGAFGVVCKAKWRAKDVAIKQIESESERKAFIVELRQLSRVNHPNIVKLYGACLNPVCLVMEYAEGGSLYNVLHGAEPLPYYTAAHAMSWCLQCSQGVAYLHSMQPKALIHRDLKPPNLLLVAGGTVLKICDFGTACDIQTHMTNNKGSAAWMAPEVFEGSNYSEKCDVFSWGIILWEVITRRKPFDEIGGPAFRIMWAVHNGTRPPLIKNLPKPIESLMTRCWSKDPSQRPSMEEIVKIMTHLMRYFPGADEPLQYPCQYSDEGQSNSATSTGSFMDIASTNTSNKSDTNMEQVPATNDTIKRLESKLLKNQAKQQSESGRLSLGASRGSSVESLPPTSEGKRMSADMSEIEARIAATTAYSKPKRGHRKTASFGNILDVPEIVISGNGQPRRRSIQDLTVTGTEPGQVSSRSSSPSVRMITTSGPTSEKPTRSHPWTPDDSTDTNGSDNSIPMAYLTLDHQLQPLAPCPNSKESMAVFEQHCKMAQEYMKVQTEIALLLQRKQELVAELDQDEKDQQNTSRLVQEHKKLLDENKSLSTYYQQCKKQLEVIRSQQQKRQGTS

[3] = molecular target: T1, Mitogen-activated protein kinase kinase kinase 7 (Homo sapiens); conditions: at 10 µM
[4] = molecular target: T2, Serine/threonine-protein kinase TAO1 (Homo sapiens) (UniProt Q7L7X3); conditions: at 1 µM
T2 sequence (whole entry): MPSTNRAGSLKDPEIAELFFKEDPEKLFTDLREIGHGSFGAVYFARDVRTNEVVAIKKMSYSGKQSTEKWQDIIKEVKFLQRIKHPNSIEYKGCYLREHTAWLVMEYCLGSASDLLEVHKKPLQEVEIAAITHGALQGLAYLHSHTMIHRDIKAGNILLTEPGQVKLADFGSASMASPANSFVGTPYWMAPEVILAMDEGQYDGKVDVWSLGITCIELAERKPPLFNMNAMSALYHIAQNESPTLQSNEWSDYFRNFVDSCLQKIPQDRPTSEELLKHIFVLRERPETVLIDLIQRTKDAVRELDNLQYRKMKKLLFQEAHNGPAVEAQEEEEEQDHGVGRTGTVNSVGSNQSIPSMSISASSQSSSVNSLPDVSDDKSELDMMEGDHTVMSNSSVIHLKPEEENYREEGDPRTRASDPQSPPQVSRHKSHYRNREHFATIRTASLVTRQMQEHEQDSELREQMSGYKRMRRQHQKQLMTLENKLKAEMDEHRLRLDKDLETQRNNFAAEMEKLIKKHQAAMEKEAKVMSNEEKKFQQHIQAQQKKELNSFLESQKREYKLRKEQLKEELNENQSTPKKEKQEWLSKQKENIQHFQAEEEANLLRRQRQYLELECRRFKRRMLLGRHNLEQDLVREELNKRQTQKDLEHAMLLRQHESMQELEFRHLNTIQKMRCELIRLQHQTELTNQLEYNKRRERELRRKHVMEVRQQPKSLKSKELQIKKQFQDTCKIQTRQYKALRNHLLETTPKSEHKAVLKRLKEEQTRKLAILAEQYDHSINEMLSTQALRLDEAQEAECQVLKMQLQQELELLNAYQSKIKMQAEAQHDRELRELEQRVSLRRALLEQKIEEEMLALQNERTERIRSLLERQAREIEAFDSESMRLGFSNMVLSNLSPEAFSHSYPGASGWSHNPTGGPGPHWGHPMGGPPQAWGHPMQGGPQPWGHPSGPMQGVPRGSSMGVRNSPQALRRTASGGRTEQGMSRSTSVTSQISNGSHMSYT

[5] = molecular target: T2, Serine/threonine-protein kinase TAO1 (Homo sapiens); conditions: at 10 µM
[6] = molecular target: T3, Serine/threonine-protein kinase TAO3 (Homo sapiens) (UniProt Q9H2K8); conditions: at 1 µM
T3 sequence (whole entry): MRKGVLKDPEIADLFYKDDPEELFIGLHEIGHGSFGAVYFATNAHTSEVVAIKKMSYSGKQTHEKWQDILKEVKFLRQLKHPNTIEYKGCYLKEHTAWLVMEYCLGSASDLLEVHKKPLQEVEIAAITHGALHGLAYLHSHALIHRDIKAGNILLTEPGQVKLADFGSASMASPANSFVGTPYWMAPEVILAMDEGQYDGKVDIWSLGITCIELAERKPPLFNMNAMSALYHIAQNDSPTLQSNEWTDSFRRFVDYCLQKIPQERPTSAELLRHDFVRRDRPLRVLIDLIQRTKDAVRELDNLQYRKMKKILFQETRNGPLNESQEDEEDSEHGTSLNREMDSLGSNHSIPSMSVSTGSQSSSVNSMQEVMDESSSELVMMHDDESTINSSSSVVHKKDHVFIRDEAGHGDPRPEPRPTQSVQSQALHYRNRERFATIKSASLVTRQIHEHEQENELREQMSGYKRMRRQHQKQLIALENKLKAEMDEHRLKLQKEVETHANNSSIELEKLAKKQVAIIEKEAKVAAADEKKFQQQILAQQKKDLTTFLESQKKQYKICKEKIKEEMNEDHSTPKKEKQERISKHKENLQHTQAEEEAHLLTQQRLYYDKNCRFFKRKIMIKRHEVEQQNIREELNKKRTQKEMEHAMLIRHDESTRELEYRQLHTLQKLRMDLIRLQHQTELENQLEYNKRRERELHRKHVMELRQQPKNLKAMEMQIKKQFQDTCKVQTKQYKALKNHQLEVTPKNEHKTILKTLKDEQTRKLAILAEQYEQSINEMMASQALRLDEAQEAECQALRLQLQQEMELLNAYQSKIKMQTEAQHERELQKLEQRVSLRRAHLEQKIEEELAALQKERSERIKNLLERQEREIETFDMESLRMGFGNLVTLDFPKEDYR

[7] = molecular target: T3, Serine/threonine-protein kinase TAO3 (Homo sapiens); conditions: at 10 µM
[8] = molecular target: T4, Serine/threonine-protein kinase TBK1 (Homo sapiens) (UniProt Q9UHD2); conditions: at 1 µM
T4 sequence (whole entry): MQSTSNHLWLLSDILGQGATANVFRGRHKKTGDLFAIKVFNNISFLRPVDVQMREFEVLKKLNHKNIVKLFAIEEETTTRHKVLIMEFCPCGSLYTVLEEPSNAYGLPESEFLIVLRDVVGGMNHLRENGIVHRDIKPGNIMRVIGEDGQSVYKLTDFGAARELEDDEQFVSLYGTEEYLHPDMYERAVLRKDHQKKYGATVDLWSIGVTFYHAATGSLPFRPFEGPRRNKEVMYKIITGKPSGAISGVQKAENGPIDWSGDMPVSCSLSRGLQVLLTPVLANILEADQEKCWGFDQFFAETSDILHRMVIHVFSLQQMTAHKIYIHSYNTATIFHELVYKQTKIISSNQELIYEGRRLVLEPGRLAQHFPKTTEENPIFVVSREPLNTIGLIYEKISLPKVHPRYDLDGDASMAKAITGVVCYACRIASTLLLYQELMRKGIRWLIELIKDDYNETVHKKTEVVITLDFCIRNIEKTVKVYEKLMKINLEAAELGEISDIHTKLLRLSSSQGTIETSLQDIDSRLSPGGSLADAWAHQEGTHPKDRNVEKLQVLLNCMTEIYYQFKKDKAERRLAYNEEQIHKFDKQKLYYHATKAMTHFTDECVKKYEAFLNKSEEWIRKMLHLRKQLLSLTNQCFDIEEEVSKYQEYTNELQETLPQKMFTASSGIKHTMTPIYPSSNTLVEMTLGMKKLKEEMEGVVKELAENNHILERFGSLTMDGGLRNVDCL

[9] = molecular target: T4, Serine/threonine-protein kinase TBK1 (Homo sapiens); conditions: at 10 µM
[10] = molecular target: T5, TGF-beta receptor type-1 (Homo sapiens) (UniProt P36897); conditions: at 1 µM
T5 sequence (whole entry): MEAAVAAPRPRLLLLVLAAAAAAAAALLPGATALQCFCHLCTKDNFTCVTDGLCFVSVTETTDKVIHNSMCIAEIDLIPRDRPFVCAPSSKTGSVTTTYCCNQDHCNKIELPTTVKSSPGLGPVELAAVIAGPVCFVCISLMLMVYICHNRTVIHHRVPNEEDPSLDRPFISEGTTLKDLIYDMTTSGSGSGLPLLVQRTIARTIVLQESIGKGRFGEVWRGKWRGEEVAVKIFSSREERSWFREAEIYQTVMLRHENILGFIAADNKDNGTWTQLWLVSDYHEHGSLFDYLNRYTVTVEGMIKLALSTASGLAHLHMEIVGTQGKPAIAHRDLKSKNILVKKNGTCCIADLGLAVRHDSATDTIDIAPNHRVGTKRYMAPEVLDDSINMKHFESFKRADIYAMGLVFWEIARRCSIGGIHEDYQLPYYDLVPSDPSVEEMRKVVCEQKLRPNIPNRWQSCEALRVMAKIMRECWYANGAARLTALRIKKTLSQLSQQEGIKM

[11] = molecular target: T5, TGF-beta receptor type-1 (Homo sapiens); conditions: at 10 µM
[12] = molecular target: Insulin-like growth factor 1 receptor (Homo sapiens) (UniProt P08069); conditions: at 1 µM
[13] = molecular target: Insulin-like growth factor 1 receptor (Homo sapiens) (UniProt P08069); conditions: at 10 µM
[14] = molecular target: T6, Inhibitor of nuclear factor kappa-B kinase subunit beta (Homo sapiens) (UniProt O14920); conditions: at 1 µM
T6 sequence (whole entry): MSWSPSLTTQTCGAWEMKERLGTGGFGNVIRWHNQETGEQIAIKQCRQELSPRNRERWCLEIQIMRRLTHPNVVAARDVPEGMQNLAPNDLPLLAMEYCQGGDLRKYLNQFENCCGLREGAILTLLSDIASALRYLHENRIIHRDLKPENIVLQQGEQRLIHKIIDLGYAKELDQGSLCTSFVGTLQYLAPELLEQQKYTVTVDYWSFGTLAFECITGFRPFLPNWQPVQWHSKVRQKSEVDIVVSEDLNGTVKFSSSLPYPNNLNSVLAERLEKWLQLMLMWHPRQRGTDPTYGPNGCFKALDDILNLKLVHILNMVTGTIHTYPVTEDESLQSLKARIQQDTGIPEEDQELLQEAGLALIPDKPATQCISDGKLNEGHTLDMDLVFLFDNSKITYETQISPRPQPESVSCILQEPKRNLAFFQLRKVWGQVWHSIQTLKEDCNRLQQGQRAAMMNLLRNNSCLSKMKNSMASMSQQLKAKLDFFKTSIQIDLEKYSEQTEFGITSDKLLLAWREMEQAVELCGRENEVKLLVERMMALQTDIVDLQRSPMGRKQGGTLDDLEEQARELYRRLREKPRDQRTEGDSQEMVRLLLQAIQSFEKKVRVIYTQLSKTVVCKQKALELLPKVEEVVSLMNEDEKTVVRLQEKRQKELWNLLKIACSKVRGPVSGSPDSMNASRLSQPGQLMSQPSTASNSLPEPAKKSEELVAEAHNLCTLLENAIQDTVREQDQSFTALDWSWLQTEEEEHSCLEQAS

[15] = molecular target: T6, Inhibitor of nuclear factor kappa-B kinase subunit beta (Homo sapiens); conditions: at 10 µM
[16] = molecular target: Insulin receptor (Homo sapiens) (UniProt P06213); conditions: at 1 µM
[17] = molecular target: T7, Serine/threonine-protein kinase TAO2 (Homo sapiens) (UniProt Q9UL54); conditions: at 1 µM
T7 sequence (whole entry): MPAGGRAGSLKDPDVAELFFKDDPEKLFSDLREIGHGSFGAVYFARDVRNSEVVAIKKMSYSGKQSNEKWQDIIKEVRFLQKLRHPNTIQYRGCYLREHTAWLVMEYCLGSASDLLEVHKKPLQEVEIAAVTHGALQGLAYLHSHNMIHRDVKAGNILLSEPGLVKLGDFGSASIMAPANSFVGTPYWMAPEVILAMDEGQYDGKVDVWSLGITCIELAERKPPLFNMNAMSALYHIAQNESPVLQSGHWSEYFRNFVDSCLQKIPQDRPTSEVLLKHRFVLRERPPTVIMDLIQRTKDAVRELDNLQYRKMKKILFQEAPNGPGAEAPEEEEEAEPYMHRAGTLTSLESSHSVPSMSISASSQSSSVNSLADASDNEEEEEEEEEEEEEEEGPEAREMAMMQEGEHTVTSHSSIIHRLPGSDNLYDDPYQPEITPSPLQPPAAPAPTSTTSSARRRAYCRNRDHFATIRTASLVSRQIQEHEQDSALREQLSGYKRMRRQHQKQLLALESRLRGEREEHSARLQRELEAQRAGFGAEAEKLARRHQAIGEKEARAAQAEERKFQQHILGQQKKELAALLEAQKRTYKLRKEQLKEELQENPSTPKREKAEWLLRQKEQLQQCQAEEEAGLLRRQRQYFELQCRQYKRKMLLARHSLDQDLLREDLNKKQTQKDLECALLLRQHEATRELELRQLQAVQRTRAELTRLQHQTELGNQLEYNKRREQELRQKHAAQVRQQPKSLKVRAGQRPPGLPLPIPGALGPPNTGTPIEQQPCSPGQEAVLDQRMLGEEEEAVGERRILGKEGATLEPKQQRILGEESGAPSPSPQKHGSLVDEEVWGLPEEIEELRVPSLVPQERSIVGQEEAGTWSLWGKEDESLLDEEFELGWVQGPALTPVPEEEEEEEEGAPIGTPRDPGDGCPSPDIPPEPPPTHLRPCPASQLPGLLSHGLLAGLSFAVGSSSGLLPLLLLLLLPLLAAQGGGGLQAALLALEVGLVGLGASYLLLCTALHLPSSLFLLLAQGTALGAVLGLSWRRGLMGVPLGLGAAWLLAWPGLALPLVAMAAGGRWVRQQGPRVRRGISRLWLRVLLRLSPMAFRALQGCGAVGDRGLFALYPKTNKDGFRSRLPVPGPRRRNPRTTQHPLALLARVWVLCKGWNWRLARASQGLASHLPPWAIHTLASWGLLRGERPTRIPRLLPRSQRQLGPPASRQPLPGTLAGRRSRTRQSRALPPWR

[18] = molecular target: T7, Serine/threonine-protein kinase TAO2 (Homo sapiens); conditions: at 10 µM

Sequence of Insulin-like growth factor 1 receptor (Homo sapiens) (P08069 31-736 limits assumed): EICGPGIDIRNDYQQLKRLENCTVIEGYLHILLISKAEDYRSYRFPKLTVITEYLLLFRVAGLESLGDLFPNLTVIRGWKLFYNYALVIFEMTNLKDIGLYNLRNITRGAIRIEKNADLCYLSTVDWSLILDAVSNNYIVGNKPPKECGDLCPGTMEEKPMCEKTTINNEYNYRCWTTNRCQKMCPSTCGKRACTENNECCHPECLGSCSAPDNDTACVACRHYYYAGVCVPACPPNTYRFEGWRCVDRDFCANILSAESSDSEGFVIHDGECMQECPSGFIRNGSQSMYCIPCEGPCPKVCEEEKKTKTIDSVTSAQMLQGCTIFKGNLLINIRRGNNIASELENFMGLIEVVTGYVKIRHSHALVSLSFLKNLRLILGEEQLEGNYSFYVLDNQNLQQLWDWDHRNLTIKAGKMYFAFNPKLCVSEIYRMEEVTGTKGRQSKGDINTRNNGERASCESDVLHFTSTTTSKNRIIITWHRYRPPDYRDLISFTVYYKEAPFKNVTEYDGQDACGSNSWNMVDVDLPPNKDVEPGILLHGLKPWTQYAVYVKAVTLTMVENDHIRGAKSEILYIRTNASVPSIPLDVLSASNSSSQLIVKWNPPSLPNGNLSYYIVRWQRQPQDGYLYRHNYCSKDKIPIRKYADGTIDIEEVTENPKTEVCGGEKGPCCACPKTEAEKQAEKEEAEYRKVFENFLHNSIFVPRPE
Sequence of Insulin-like growth factor 1 receptor (Homo sapiens) (P08069 741-1367 limits assumed): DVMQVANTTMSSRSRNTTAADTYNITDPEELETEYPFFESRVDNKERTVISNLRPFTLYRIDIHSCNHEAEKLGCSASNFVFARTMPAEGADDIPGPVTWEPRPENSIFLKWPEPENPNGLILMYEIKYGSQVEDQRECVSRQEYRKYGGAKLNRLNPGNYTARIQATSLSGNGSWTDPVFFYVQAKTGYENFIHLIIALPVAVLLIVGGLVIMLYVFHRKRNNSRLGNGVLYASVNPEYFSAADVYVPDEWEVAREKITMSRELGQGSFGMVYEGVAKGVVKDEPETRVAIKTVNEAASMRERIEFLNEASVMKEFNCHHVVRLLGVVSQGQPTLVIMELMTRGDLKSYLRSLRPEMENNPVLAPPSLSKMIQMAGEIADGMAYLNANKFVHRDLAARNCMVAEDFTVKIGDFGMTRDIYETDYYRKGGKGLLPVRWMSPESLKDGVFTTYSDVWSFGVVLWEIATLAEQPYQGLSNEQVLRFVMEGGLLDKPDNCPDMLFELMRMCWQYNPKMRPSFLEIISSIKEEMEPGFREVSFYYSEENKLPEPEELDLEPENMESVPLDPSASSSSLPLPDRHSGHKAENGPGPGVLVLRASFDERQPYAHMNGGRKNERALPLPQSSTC
Sequence of Insulin receptor (Homo sapiens) (P06213 28-758 limits assumed): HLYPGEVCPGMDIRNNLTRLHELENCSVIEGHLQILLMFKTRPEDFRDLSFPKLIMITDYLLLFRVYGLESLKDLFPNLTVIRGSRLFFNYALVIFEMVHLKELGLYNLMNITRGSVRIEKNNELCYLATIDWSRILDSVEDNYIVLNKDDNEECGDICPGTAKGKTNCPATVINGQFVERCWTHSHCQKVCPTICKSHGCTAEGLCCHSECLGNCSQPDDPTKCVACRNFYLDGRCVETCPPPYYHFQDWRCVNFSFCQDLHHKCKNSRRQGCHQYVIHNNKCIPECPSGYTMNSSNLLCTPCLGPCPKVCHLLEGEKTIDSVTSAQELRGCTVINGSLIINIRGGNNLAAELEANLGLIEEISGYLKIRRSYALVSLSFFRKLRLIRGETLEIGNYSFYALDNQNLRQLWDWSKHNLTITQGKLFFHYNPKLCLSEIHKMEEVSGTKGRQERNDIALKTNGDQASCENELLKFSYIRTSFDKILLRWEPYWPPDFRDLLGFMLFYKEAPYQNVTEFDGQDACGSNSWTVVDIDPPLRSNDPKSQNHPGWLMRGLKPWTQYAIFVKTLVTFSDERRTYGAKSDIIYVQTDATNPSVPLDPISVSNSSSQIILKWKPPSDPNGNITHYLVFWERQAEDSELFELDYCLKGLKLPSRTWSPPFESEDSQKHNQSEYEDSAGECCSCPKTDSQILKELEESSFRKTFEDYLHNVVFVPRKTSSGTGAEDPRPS
Sequence of Insulin receptor (Homo sapiens) (P06213 763-1382 limits assumed): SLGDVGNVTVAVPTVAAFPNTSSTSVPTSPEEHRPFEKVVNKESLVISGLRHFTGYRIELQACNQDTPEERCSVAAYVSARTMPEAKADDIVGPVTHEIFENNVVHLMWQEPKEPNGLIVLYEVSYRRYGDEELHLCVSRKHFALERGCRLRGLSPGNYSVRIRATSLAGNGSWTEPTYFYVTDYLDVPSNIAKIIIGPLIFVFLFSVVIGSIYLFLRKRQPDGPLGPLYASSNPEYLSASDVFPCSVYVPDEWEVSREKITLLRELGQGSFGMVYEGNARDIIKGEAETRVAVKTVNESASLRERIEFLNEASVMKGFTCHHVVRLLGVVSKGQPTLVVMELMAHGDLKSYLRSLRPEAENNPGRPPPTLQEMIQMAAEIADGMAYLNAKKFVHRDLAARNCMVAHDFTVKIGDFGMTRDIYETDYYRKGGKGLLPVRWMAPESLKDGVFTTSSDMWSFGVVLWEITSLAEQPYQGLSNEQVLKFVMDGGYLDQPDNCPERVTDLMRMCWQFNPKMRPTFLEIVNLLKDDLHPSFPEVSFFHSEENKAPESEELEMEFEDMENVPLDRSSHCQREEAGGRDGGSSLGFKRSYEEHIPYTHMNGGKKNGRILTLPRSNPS

Compound	residual activity [1]	residual activity [2]	residual activity [3]	residual activity [4]	residual activity [5]	residual activity [6]	residual activity [7]	residual activity [8]	residual activity [9]	residual activity [10]	residual activity [11]	residual activity [12]	residual activity [13]	residual activity [14]	residual activity [15]	residual activity [16]	residual activity [17]	residual activity [18]
O=C1C(Cl)=C(N2C(=O)CCC2=O)C(=O)c2ccccc21	101%	94%	83%	89%	94%	101%	94%	68%	60%	100%	90%	90%	101%	116%	92%	100%		
O=C1NC(=O)C(c2c[nH]c3ccccc23)=C1c1c[nH]c2ccccc12	82%		75%			69%	26%	70%	14%				76%				82%	35%
